Compounds with a hit are over-represented: about 3.4% of the library has one in this group of screens.
HSF1 activator: HSF-1 activators, primary screen, NIH3T3-HGL cells, MG132 stress, luminescence, single point; NIH3T3-HGL HSF-1 luciferase reporter, 8 h; 100% = twice DMSO control signal; AID 504408, 2011; 300,000 tested, 1.7% active; activation, % at 9 µM;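 active = mean replicate activation of at least 50% with a set share of replicates each reaching 50%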;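 also: 0% = median of the neutral control wells and 100% = twice that signal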
Vif inh: HIV Vif self-association inhibitors, primary screen, imaging, HEK293T, single point. HEK293T cells, Vif self-association by quenched fluorescence, 24 h. inhibition, % at 7.49 µM. 340,000 tested, 0.35% active. AID 602346, 2012; in the data active = inhibition above about 50%, passing the limit was not always enough
esBAF inh: Bmi1 luciferase reporter increase in mESCs, primary screen, esBAF inhibitor project, mouse ES cells, Bmi1 luciferase knock-in, single point. 24 h; 100% = twice the neutral-well signal. 350,000 tested, 2% active. reporter increase, % at 12.5 µM. AID 602393, 2012; in the data active = activation above about 40%;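 also: 0% = median of the plate's neutral control wells and 100% = double that signal; a rise in the Bmi1 reporter signal indicates esBAF inhibition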
HSF1 inh: HSF1 inhibitors in luciferase reporter cells, primary screen, cell-based, NIH3T3, luminescence | NIH3T3-HGL HSE-luciferase, MG132-induced, luminescence 8 h; active compounds read low | activity change, negative = inhibition, % at 7.5 µM (by protocol) | 300,000 tested, 0.77% active | AID 2098, 2009;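 active = more than half of replicate wells show activity change below -50%, luminescence cut by over half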;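 also: luciferase reports HSF-1 transcriptional activity via heat shock element; 0% = median of DMSO wells and -100% = zero luminescence signal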
The depositor's hits bear a star; u = inconclusive; x = no result shown.

SMILES	HSF1 activator	Vif inh	esBAF inh	HSF1 inh
O=C(NNc1c(Cl)cccc1Cl)C1CCC1	53*	-5	x	20
CC(CCn1cccn1)NC(=O)c1cc(COc2ccc(F)cc2F)on1 (centres undefined)	2	8	0	-5
Cc1noc(C)c1NC(=O)Nc1ccc2c(c1)CC(=O)N([C@H](C)CO)C[C@@H](C)[C@@H](CN(C)C(=O)Nc1cccc3ccccc13)O2	x	x	4	x
O=c1[nH]cnc2c1oc1ccccc12	1	3	2	-2
Cc1ccc(N(C)/N=C/c2ccc(Cl)cc2Cl)nn1	21	-7	42*	5
O=C(CSc1nc2c(c(=O)[nH]1)CCC2)Nc1ccc(F)cc1	68*	29	-4	25
CC(=O)c1ccc(NC(=O)CCc2nnc3ccc(N4CCCC4)nn23)cc1	10	2	57*	18
CCCN1C[C@@H](C)[C@@H](OC)CN(C)C(=O)c2ccc(NS(=O)(=O)c3cn(C)cn3)cc2OC[C@H]1C	x	x	3	x
Fc1ccc(Sc2ccccc2CNC2=NCCN2)cc1	55*	0	x	9
Cc1cc(C)n2nc(-c3ccccc3)cc2n1	45	-16	43*	26
OC[C@@H]1[C@H](c2ccc(C#Cc3cccnc3)cc2)[C@H]2CN(Cc3ccccc3F)CCCCN12	x	x	0	x
Cc1ccccc1S(=O)(=O)N1C[C@@H](O)COC[C@@H]2O[C@H](CC(=O)N3CCOCC3)CC[C@H]21	x	x	3	x
O=C(O)C(=O)/C(=C\c1cccc(Cl)c1)c1ccc2ccccc2n1	60*	17	78*	17
Cc1nn(C)cc1NC(=O)C[C@@H]1CC[C@H]2[C@@H](COc3ccc(NC(=O)Nc4cccc(Cl)c4)cc3C(=O)N2C)O1	x	x	-1	x
Cc1ccc(NC(=O)Nn2cnnc2)cc1Cl	3	-5	-3	6
CCCC(=O)Nc1ccc2c(c1)C(=O)N(C)[C@H]1CC[C@@H](CC(=O)O)O[C@H]1CO2	x	x	-5	x
CC1CN(C)C(C)CC1OC(=O)C(c1ccccc1)c1ccccc1 (centres undefined)	10	22	-8	-2
S=C(Nc1ccccc1)Nc1nccs1	7	-4	60*	8
O=C(C[C@H]1C[C@@H]2c3cc(NC(=O)C4CCC4)ccc3O[C@@H]2[C@@H](CO)O1)NCc1cccc(F)c1	x	x	3	x
O=C(Nc1ccc(F)cc1F)NC1CC1	6	-1	x	-13
Cc1noc(C)c1CSc1nc2ccccc2s1	2	10	3	2
O=C(Nc1ccc(NC(=O)c2ccccc2Cl)nc1)c1ccco1	22	29	54*	23
O=C(NC1CCCCC1)N[C@@H]1CC[C@H](CC(=O)N2CCOCC2)O[C@@H]1CO	x	x	-2	x
Cc1ccc(SCc2nc3ccccc3[nH]2)cc1	90*	-6	u	35
COc1cc(OC)nc(Oc2ccccc2C(=O)Oc2ccc(Cl)cc2)n1	-90	0	8	-86*
SMILES	HSF1 activator	Vif inh	esBAF inh	HSF1 inh
OC1COC(OCc2ccccc2)C(O)C1O (centres undefined)	22	-7	3	2
COC(=O)c1ccc(-c2nc3ccc(C)cc3o2)cc1	29	0	52*	18
COc1ccc(-c2cc3cc(OC)c(OC)cc3cn2)cc1	x	-2	68*	x
Cc1cc(C(=O)CN2C(=O)NC(CC(C)C)C2=O)c(C)n1-c1ccccc1F (centres undefined)	-2	0	x	3
CC(C)N1CC2(CC(c3ccccc3F)=NO2)CN1C(=O)c1ccco1 (centres undefined)	x	1	57*	x
O=C(O)CCC1(C(=O)O)OCCc2ccccc21 (centres undefined)	-75	-4	-4	-67*
COCCOCCn1c(/C=C/c2ccccc2)nc2ccccc21	60*	0	x	32
O=C(N/N=C\c1ccco1)Nc1cccc(Cl)c1	69*	0	x	30
CCCc1nc2ccc(NC(C)=O)cc2c(=O)n1Cc1ccc(Cl)cc1	60*	-3	x	37
Cc1cc(C(=O)CN2C(=O)C(=O)N(Cc3ccccc3)C2=O)c(C)n1-c1ccc2c(c1)OCCO2	-68	-2	x	-70*
COC(=O)C1=C(C)N(CCCC(=O)O)C(=O)NC1c1ccc(C#N)cc1 (centres undefined)	-74	x	6	-66*
NC(=O)c1ccsc1NC(=O)COC(=O)c1c(F)cccc1Cl	x	2	112*	x
CNC[C@@H]1Oc2cc(C#CCOC)ccc2S(=O)(=O)N([C@H](C)CO)C[C@H]1C	x	x	0	x
COc1ccc(/C=C/C(=O)Nc2ccccc2C(=O)NCC(c2ccc(OC)cc2)N(C)C)cc1 (centres undefined)	-60	8	22	-59*
COc1ccc(/C=C/C(=O)Oc2cccc(/C=N/NC(=O)c3cccc(F)c3)c2)cc1	1	6	45*	9
CCC(C)NC(=O)c1cc(CC(C)C)on1 (centres undefined)	2	-2	54*	9
Cc1ccc(Nc2nc(N)nc(CN3CCCCCC3)n2)c(C)c1	-13	-6	x	-8
O=C(OCc1ccccc1)C1CCCN1C(=O)c1ccccc1[N+](=O)[O-] (centres undefined)	1	56*	-11	-3
CN1CCN(C(=O)C[C@H]2CC[C@H]3[C@@H](COC[C@H](O)CN3Cc3cccc(F)c3)O2)CC1	x	x	-4	x
C[C@@H]1CCCCO[C@H](CN(C)C(=O)Cc2ccccc2)[C@@H](C)CN([C@H](C)CO)C(=O)c2cc(NS(=O)(=O)c3ccccc3)ccc2O1	x	x	-6	x
COc1ccc(NC(=O)c2cccc([N+](=O)[O-])c2)cc1	-7	27	45	16
Cc1ccc(-c2csc(NC(=O)c3ccccc3Cl)c2C(=O)O)cc1	1	-6	20	-3
COCC(=O)NC[C@H]1[C@@H](c2ccccc2)[C@H](CO)N1C(C)=O	x	x	2	x
CN1[C@@H]2c3ccc(-c4cccc(F)c4)c(=O)n3C[C@H]1[C@H](CO)[C@H]2C(=O)Nc1nccs1	x	x	3	x
CCOC(=O)Cc1csc(NC(=O)c2ccc3ncsc3c2)n1	1	-2	52*	-3
SMILES	HSF1 activator	Vif inh	esBAF inh	HSF1 inh
C[C@H]1CN([C@@H](C)CO)S(=O)(=O)c2ccc(C3=CCCC3)cc2O[C@H]1CN(C)S(=O)(=O)c1cn(C)cn1	x	x	-2	x
Cc1noc(C)c1NC(=O)N(C)C[C@@H]1OCCCC[C@@H](C)Oc2ccc(NC(=O)Nc3ccc(F)cc3)cc2C(=O)N([C@@H](C)CO)C[C@H]1C	x	x	5	x
COc1ccc(C(=O)NCCn2ccc3ccccc32)c(OC)c1	15	-18	55*	12
C(=C1/CCCC2=C1Nc1ncnn1C2c1ccccc1)/c1ccccc1 (centres undefined)	90*	x	x	53
C[C@@H](CO)NC(=O)[C@H]1O[C@@H](n2cnc3c(N)ncnc32)[C@H](O)[C@@H]1O	x	0	-2	x
CC1CCc2nc(NC(=O)CSc3nc4ccccc4o3)sc2C1 (centres undefined)	-63	-9	-33	-59*
CO[C@@H]1CN(C)C(=O)c2ccc(NC(=O)C3CC3)cc2OC[C@@H](C)NC[C@H]1C	x	x	1	x
C[C@H]1CN([C@@H](C)CO)C(=O)Cc2cc(NC(=O)Nc3ccc(F)cc3)ccc2O[C@@H]1CN(C)C(=O)Nc1ccccc1	x	x	-3	x
O=C(/C=C/c1ccco1)Nc1cc(Cl)ccc1C(=O)O	22	-2	5	-1
